# Measured values published in the supplement of paper PMC10849652.
# Of roughly 8,800 targets only a part is listed; those with a hit were picked by preference. About 0.5% of all pairs of compound and target were hits. Values without a mark were called inactive.
# Experiments:
# Experiment in all cases: log2 fold change, soluble protein after heating vs DMSO (PISA); higher = thermal stabilisation; K562 lysate, 10 uM; active = over 0.2 and 3.5 SD of the protein, either way, in both replicates (recomputed)
# [1] = compound: C#Cc1cccc(Nc2ncnc3cc(OCCOC)c(OCCOC)cc23)c1 [erlotinib]
# Outline: (§1)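 A 30 min treatment with 10 μM compound was applied to crude K562 extract at 1 mg/mL protein in PBS pH 7.4 with 1 mM MgCl2. Heating for 3 min spanned 48°C-58°C, after which aliquots were pooled, adjusted to 0.5% NP-40 at 4°C and spun at 21,000xg for 90 min. TMTpro 16plex LC-MS/MS of the supernatant, with channel sums equalised, gave values recorded as log-two fold change in thermal stability against solvent controls, from duplicates.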
# [2] = compound: C/C(=N\NC(=O)C1=CC(=CC=C1)S(=O)(=O)N2CCOCC2)/C3=C(C=CC(=C3)Cl)O
# Outline: as §1
# [3] = compound: C1=CC(=CC=C1C2=NC3=C(N2)C=C(C=C3)C(=O)N)OC4=CC=C(C=C4)Cl
# Outline: as §1
# [4] = compound: C1=CC2=C(C=CC(=C2)/C=C\3/C(=O)NC(=NCC4=CC=CS4)S3)N=C1
# Outline: as §1
# [5] = compound: C1=CC2=NC=CN=C2C=C1/C=C/3\C(=O)NC(=O)S3
# Outline: as §1
# [6] = compound: C1=CC=C(C=C1)C2=NC(=C(N2)C3=CC=NC=C3)C4=CC(=C(C=C4)Cl)O
# Outline: as §1
# [7] = compound: C1=CC=C2C(=C1)C3=NNC4=CC=CC(=C43)C2=O
# Outline: as §1
# [8] = compound: C1CCN(C1)C(=O)NC2=CC=CC(=C2)NC3=NC=C(C(=N3)NCCC4=CN=CN4)Br
# Outline: as §1
# [9] = compound: C1CN(CCC1(CC2=CC=C(C=C2)Cl)N)C3=NC=NC4=C3C=CN4
# Outline: as §1
# [10] = compound: C1COCCN1CCN2C3=CC=CC=C3N=C2NC(=O)C4=CC(=CC=C4)[N+](=O)[O-] [IRAK-1-4 Inhibitor I]
# Outline: as §1
# Sequence of UniProt Q9Y297 (Q9Y297 whole entry, looked up): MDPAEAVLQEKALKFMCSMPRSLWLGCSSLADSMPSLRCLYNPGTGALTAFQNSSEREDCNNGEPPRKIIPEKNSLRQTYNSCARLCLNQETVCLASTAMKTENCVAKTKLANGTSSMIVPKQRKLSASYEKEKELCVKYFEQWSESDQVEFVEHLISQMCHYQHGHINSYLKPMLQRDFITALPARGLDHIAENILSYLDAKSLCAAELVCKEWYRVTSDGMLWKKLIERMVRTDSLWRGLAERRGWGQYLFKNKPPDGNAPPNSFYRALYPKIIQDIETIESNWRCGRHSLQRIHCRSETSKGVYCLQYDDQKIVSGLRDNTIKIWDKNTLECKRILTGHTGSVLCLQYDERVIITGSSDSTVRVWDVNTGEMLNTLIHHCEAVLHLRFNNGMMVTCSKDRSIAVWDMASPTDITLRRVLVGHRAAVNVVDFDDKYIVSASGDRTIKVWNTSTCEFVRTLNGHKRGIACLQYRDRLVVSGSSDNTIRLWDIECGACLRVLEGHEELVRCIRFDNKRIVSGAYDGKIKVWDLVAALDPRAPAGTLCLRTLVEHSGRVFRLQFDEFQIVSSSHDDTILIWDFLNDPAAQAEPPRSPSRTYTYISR
# Sequence of UniProt Q96SZ6 (Q96SZ6 whole entry, looked up): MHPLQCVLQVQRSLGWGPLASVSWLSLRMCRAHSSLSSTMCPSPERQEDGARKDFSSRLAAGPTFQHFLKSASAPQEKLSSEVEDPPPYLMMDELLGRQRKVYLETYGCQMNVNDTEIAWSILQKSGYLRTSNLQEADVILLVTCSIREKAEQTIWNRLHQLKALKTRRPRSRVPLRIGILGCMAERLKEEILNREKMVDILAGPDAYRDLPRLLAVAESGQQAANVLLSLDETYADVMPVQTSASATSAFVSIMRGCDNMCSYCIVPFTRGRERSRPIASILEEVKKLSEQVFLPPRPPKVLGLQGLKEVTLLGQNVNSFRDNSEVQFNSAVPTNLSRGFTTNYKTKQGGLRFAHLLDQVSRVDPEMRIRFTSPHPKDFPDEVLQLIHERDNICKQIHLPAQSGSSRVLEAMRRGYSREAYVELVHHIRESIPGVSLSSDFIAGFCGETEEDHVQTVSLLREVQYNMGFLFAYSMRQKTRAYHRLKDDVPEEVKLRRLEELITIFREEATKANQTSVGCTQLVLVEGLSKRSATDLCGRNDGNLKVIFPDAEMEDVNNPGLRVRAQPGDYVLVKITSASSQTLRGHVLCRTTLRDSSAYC
# Sequence of UniProt Q13315 (Q13315 whole entry, looked up): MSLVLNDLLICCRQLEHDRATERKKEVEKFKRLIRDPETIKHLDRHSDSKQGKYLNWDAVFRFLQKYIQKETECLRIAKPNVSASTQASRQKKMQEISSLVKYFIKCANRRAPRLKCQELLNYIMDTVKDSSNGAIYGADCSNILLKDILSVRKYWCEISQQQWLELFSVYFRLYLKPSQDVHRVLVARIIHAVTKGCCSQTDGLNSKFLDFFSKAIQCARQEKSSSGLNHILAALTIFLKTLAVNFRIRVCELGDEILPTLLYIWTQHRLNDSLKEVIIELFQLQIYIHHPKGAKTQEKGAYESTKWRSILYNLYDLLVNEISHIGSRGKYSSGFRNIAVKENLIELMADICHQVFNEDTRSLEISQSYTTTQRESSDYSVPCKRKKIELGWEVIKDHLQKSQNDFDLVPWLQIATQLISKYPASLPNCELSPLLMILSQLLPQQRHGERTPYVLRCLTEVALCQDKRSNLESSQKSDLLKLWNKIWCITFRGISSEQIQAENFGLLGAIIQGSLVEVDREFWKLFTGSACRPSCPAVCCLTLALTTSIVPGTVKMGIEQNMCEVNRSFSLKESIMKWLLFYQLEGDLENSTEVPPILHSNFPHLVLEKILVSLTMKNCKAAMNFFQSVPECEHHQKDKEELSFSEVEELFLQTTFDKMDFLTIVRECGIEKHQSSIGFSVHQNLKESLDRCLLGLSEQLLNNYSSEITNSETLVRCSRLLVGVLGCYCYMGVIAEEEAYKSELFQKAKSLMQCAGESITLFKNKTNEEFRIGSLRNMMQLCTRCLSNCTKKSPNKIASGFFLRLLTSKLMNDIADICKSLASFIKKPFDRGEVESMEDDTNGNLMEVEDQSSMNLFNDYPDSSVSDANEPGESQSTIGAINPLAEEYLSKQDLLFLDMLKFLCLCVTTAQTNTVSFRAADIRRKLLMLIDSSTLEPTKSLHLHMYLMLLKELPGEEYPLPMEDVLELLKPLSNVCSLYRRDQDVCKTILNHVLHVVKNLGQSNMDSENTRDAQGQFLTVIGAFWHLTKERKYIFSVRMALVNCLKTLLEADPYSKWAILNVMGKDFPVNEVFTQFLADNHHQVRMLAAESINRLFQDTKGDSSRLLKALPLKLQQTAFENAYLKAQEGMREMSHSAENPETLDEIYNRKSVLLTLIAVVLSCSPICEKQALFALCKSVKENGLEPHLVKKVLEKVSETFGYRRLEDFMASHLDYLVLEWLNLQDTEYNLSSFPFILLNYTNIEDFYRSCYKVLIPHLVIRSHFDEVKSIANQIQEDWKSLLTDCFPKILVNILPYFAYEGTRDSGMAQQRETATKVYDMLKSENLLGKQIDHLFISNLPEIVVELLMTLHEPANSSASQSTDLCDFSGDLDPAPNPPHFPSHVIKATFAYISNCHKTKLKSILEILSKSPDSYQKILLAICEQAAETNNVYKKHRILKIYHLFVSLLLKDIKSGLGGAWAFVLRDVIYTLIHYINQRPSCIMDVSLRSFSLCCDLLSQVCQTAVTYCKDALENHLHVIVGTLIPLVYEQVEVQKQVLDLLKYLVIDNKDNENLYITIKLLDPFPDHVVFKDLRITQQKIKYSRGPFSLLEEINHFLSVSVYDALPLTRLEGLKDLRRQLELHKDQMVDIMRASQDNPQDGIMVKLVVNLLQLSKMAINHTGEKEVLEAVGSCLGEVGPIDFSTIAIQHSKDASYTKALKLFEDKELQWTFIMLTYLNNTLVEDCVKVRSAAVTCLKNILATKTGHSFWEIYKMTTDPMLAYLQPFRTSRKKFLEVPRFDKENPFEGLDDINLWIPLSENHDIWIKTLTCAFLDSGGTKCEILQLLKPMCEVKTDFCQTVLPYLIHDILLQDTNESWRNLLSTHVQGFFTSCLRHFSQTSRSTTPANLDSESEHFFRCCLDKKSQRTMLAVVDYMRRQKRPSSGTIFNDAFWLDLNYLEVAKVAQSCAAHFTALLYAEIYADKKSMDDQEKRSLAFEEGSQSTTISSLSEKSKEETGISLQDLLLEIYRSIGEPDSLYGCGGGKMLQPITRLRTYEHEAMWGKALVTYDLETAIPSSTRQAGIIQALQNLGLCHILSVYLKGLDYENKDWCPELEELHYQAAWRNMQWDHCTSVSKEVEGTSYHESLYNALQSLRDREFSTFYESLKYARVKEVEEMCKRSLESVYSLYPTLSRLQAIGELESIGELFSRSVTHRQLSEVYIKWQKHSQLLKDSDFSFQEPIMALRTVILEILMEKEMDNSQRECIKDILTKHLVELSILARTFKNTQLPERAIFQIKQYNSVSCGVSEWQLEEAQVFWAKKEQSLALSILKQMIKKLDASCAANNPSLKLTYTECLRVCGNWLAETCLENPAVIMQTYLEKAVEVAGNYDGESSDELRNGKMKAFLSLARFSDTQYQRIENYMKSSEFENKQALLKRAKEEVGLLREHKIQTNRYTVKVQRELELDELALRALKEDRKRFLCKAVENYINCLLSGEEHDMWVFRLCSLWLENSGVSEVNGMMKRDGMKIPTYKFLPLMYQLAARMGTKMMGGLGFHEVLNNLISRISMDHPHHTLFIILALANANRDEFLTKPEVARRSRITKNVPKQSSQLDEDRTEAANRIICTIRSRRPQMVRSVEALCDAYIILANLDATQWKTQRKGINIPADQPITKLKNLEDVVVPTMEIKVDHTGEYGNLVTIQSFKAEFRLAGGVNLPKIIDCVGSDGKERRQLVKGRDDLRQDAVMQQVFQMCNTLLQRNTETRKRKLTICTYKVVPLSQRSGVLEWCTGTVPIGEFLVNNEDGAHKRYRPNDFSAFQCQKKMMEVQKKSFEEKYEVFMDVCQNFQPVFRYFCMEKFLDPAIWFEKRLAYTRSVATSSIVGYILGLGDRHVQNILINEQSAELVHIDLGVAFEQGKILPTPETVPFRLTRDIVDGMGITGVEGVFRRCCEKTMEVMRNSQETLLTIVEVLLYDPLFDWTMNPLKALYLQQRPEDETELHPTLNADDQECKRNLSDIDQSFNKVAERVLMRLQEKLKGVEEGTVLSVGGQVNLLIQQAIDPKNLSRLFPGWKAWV
# Sequence of UniProt P06493 (P06493 whole entry, looked up): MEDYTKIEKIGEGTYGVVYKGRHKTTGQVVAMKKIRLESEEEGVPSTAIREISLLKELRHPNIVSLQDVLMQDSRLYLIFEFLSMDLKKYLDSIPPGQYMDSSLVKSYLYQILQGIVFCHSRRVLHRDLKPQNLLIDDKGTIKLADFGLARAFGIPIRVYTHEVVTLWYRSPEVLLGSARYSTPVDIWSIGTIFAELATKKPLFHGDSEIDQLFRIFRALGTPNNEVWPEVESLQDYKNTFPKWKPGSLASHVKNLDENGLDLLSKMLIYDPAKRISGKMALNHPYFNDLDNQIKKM
# Sequence of UniProt P49069 (P49069 whole entry, looked up): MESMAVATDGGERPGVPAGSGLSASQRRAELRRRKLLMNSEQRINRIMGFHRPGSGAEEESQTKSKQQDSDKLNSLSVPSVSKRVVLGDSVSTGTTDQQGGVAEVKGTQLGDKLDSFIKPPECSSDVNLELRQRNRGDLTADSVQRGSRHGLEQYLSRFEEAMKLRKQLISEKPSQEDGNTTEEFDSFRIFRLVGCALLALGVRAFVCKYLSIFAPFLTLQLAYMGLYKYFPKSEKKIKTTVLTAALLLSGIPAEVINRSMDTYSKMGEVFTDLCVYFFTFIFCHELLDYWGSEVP
# Sequence of UniProt Q15834 (Q15834 whole entry, looked up): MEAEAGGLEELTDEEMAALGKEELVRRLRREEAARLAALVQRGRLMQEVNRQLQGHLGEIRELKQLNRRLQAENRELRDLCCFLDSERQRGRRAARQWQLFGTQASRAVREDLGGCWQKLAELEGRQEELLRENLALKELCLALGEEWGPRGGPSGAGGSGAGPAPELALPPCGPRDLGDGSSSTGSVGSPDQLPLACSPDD
Target,log2 fold change [1],log2 fold change [2],log2 fold change [3],log2 fold change [4],log2 fold change [5],log2 fold change [6],log2 fold change [7],log2 fold change [8],log2 fold change [9],log2 fold change [10]
CAMLG (UniProt P49069),-0.002,0.05,-0.013,0.004,-0.001,0.035,-0.033,0.029,-0.028,-0.025
ATM (UniProt Q13315),0.02,-0.031,-0.02,-0.064,-0.052,-0.001,0.043,-0.016,-0.042,0.007
CDK13 (UniProt Q14004),-0.136,-0.041,-0.089,-0.052,0.01,-0.071,0.127,0.091,-0.025,-0.044
CDC40 (UniProt O60508),-0.036,-0.004,-0.009,-0.037,0.015,-0.072,-0.059,-0.023,-0.035,0.117
CDK5RAP1 (UniProt Q96SZ6),-0.059,0.007,-0.029,0.005,-0.392 (active),0.043,0.016,-0.016,0.041,-0.018
CAD (UniProt P27708),0.013,0.003,-0.015,0.032,0.013,-0.006,-0.008,-0.002,0.011,-0.004
CBFA2T3 (UniProt O75081),-0.012,-0.01,-0.002,-0.006,0.016,0.004,-0.01,-0.043,-0.093,-0.027
BTRC (UniProt Q9Y297),0.002,0.085,-0.078,0.001,0,-0.007,0.029,-0.138,-0.028,0.018
BCL2L12 (UniProt Q9HB09),0.055,-0.067,-0.01,-0.056,0.119,-0.111,0.144,0.162,0.015,0.002
BUD23 isoform 3 (UniProt O43709),0.074,-0.046,0.009,-0.008,-0.097,-0.02,-0.01,-0.026,-0.033,-0.017
CCNB2 (UniProt O95067),0.037,0.038,0.075,-0.061,-0.008,0.008,-0.125,-0.02,0.027,0.033
CBR1 (UniProt P16152),0.011,0.025,-0.001,0.003,0.016,0.047,-0.001,-0.008,-0.006,-0.033
ATXN2 (UniProt F8WB05),0.073,-0.082,0.09,-0.191,-0.063,-0.011,-0.083,-0.036,0.055,-0.157
ATG4A (UniProt Q8WYN0),0.031,-0.087,-0.055,-0.01,0.007,0.01,-0.023,-0.015,0.038,-0.001
CDC123 (UniProt O75794),0.013,-0.02,-0.011,-0.006,-0.06,-0.006,0.013,0,-0.004,-0.025
CARD9 (UniProt Q9H257),0.035,-0.024,-0.029,-0.02,-0.024,-0.009,0.033,0.015,-0.003,0.017
ATR (UniProt Q13535),-0.025,-0.012,-0.055,0.336,0.255,0.125,0.071,-0.005,0.125,-0.025
BCAR1 isoform 6 (UniProt P56945),0.005,-0.043,0.052,0.048,-0.019,0.019,-0.063,0.041,0.021,-0.017
CDC45 isoform 3 (UniProt O75419),0.035,-0.008,-0.065,0.029,-0.005,-0.022,-0.017,-0.014,-0.004,0.066
CDC25C (UniProt P30307),0.007,-0.157,-0.061,0.042,-0.031,0.026,-0.148,-0.035,-0.058,-0.039
BTK isoform 2 (UniProt Q06187),0.002,0.017,-0.046,0.031,0.025,-0.005,-0.05,0.077,-0.052,-0.017
CDC42BPA isoform 6 (UniProt Q5VT25),-0.007,0.077,-0.086,0.011,-0.012,-0.029,-0.09,-0.032,-0.006,-0.038
CAMKK2 (UniProt Q96RR4),-0.033,-0.028,-0.045,-0.057,-0.014,0.005,0.002,0.135,0.033,-0.027
CDK1 (UniProt P06493),-0.038,0.046,-0.019,-0.031,-0.002,-0.01,-0.051,-0.007,-0.002,-0.017
CHAF1A (UniProt Q13111),-0.017,-0.089,-0.005,-0.004,-0.005,0.009,-0.008,-0.025,0.036,-0.011
BNIP1 (UniProt Q12981),-0.028,0.05,-0.048,-0.011,-0.026,0.071,-0.009,0.002,0.018,-0.004
CDC42EP4 (UniProt Q9H3Q1),0.025,-0.053,-0.005,0.017,-0.109,0.007,0.044,-0.069,0.054,-0.055
CANX isoform 2 (UniProt P27824),0.007,-0.027,0.048,0.004,0,-0.007,-0.042,0,0.013,0.003
CCDC85B (UniProt Q15834),-0.126,0.22,-0.066,-0.022,-0.001,-0.058,0.015,-0.361,-0.203,0.011
BTAF1 (UniProt O14981),0.044,-0.035,-0.01,-0.002,-0.003,0.002,0.002,-0.017,0.022,-0.034
